Screens (PubChem)
CF NFkB block: blocks PAF-induced NF-kB reporter in cystic fibrosis cells. KKLEB NF-kB-GFP reporter, GFP fluorescence overnight. inhibition, % at 5 µM. 360,000 compounds, 0.86% hits. AID 588850;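 active means at least 50% inhibition at 5 µM, scaled per plate between neutral and stimulator controls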;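 further: PAF is a Pseudomonas aeruginosa culture filtrate used as stimulus; plate controls were PAF-stimulated DMSO wells for no effect and unstimulated DMSO wells for full effect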
HIF-2a block: HIF-2a inhibition | 786-0 RCC cells HIF-2a reporter, luciferase luminescence, overnight | inhibition, % at 18.8 µM | 360,000 compounds, 0.72% hits | AID 624352;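 active means inhibition of the luminescence signal of 40% or more relative to plate controls, in a single-dose primary screen at 18.75 µM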
Peg3 prom inh: Peg3 promoter activity inhibition; HeLa PEG-Prom luciferase reporter, luminescence, overnight; inhibition, % at 20 µM; 360,000 compounds, 1.7% hits;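 active means inhibition of at least 50% at 20 µM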
KKLEB tox: CF airway cell cytotoxicity counter-screen. KKLEB CF airway cells viability, ATPlite luminescence, overnight; hits give low values; cells stimulated with P. aeruginosa culture filtrate. 360,000 compounds, 0.36% hits. AID 602141. activity change (cytotoxicity), % at 5 µM;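 active means corrected activity change at or below -50% at 5 µM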
Shn3 inh set2: Schnurri-3 reporter inhibition in Clone20 osteoblasts. Clone20 osteoblast Shn3 3'UTR firefly luciferase, 24 h. inhibition, % at 12.5 µM. 360,000 compounds, 0.52% hits;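 active means mean inhibition of at least 75% with every replicate also reaching 75%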;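 further: 0% = median of neutral control wells and 100% = pilot-screen positive control compound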
MITF TRPM1 inh: inhibitors of MITF-driven TRPM1 promoter in melanoma cells | SK-MEL-5 TRPM1 promoter luciferase, 24 h | inhibition, % at 12.5 µM | 330,000 compounds, 0.83% hits;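 active means mean inhibition across replicates of 60% or more, whatever share of single replicates reaches that level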
The depositor's hits bear a star; ? = inconclusive; / = not tested or not shown. An excerpt weighted towards active compounds, which were near 2.7% of everything screened.

SMILES	CF NFkB block	HIF-2a block	Peg3 prom inh	KKLEB tox	Shn3 inh set2	MITF TRPM1 inh
CC1(C)CC(N=c2cc(-c3ccccc3)oc3ccc(Cl)cc23)CC(C)(C)N1	2	-89	108*	-16	-143	54
COc1ccc(S(=O)(=O)N2CCCC(C(=O)NCC3CCCO3)C2)cc1OC (configuration not stated)	-9	5	9	10	15	15
CCOc1ccc(N(CC(=O)N2CCCC2)S(=O)(=O)c2ccc(F)cc2)cc1	4	8	-1	2	-6	6
CC(C)(C)C(=O)/C=c1\s/c(=C\c2ccc(-c3ccc([N+](=O)[O-])cc3)o2)c(=O)n1CC(=O)NC(N)=O	-425	-5	55*	-20	-2	2
CC1=NNC(=O)/C1=C\c1cn(-c2ccccc2)nc1-c1cccs1	112*	94*	115*	-25	64	98*
NC(=O)c1cccc(Nc2nc(C(N)Cc3ccc(C(F)(F)F)cc3)cs2)n1 (configuration not stated)	-11	-14	27	-10	33	/
CC(C)C[C@H]1CNC(=S)N1CC1CCCN1C[C@H](Cc1ccccc1)N1C[C@H](Cc2ccc(O)cc2)N(CC2CCCCCC2)C1=S (some centres not stated)	28	-2	66*	-3	34	25
CN(CC(O)COc1ccc(OCC(O)CN(C)C2CCCCC2)cc1)C1CCCCC1 (configuration not stated)	26	19	83*	-15	5	-12
CCCCCCC[N+](CC)(CC)CCCCc1ccc(Cl)cc1	3	3	15	-28	?	76*
COc1cc(/C=C(/C#N)C(=O)NCCc2c[nH]c3ccccc23)ccc1OCc1ccccc1F	22	1	89*	-28	25	33
COc1cc(OC)c(OC)cc1/C=N/Nc1ncnc2c1[nH]c1ccccc12	30	5	89*	-29	-3	-9
COc1cc(OC)c(NC2=CC(=O)C(=O)c3ccccc32)cc1Cl	85*	9	4	-21	42	99*
COc1ccc(NC(=O)CNC(=O)Cc2cccc3ccccc23)c(OC)c1	-12	8	39	20	-6	-6
Cc1nnc(NC(=O)c2ccc3c(c2)OCO3)s1	0	-184	-160	5	-34	-47
O=C(O)c1ccccc1NS(=O)(=O)c1cccc(-n2sc3ccccc3c2=O)c1	86*	16	42	73	-18	10
O=C(Nc1ccc(Cc2ccncc2)cc1)c1cccc([N+](=O)[O-])c1	-11	-94	-78	-4	5	-5
O=C1C(Nc2ccccc2)=C/C(=N/S(=O)(=O)c2cccs2)c2ccccc21	100*	-5	105*	-91*	97*	95*
O=C(O)CSc1c2c(nc3cc(C(=O)Nc4ccc(F)c(Cl)c4)ccc13)CCCC2	22	12	1	2	14	9
CC1CCC(C(C)C)C(OC(=O)C[n+]2cccc(C(N)=O)c2)C1 (configuration not stated)	5	11	0	-9	5	-4
COc1cc(/C=C/C(=O)N2CCN(C(=O)/C=C/c3cc(OC)c(OC)c(OC)c3)CC2)cc(OC)c1OC	-13	12	-15	-1	-9	15
O=C1c2cc([N+](=O)[O-])ccc2-c2cc(Cl)c(NC(=O)C(F)(F)F)cc21	-44	-41	-19	18	-11	9
O=C1c2ccccc2C(=O)N1CC(O)COc1ccccc1Cl (configuration not stated)	-19	-29	-11	5	-8	-63
Cc1ccc(S(=O)(=O)N2CCN(c3ncnc4scc(-c5ccccc5)c34)CC2)cc1	9	-4	8	-6	24	29
Cc1ccc(S(=O)(=O)c2ccc(Cl)cc2)cc1S(=O)(=O)NC(C)C(=O)O (configuration not stated)	1	6	11	-3	-12	-3
CCn1nc(C(=O)Nc2nc(-c3ccccn3)cs2)c2ccccc2c1=O	-17	-4	51*	-4	79	/
CCc1ccc(/C=C2\SC(=S)N(CCCC(=O)Nc3ccccc3C(=O)O)C2=O)cc1	19	81*	34	1	32	10
CC(=O)Nc1ccc(S(=O)(=O)N(C)CC(=O)OC(C)C(=O)N(C)Cc2ccccc2)cc1 (configuration not stated)	-24	10	17	11	-14	-12
COc1ccc(/C=N/Nc2cc(C)nc3ccccc23)cc1	-100	-22	103*	0	11	78*
